# Results filed as inconclusive are left out. Where a structure was tested more than once in an assay, its records may differ in their call. Calls of active or inactive are those of the source. How the source made its calls, unless noted: active means hit-call score of the fitted dose curve at least 0.9, where 1 is the maximum; inactive means score below 0.9.
# Tests used:
# [1] = target: CCAAT/enhancer-binding protein beta (Homo sapiens) (UniProt P17676); experiment: ATG_C_EBP_CIS: Attagene CIS-FACTORIAL HepG2 Assay for human CCAAT/Enhancer Binding Protein (C/EBP) beta (AID 2282927); conditions: HepG2 Attagene cis-factorial transcription factor reporter; actives raise or lower the signal
# CCAAT/enhancer-binding protein beta (Homo sapiens), sequence (P17676 whole entry, looked up): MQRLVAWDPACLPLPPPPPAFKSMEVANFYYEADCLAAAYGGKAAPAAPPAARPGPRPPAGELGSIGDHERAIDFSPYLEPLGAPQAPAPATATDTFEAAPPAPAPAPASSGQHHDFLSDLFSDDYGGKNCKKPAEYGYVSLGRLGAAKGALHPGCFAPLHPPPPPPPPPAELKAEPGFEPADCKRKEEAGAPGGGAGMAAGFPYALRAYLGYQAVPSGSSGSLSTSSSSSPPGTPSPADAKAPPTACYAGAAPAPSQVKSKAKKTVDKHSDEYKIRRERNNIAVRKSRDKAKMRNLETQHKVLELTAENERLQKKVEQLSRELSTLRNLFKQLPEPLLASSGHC
# In short: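 Transiently transfected HepG2 (MRTU library, endogenous TF-driven promoters); 24 h dosing; total RNA → oligo(dT) RT → PCR → 6-FAM primer extension → HpaI digest → CE; fit bidirectionally vs DMSO.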
# [2] = target: Hepatocyte nuclear factor 6 (Homo sapiens) (UniProt Q9UBC0); experiment: ATG_HNF6_CIS: Attagene CIS-FACTORIAL HepG2 Assay for human Hepatocyte Nuclear Factor 6 (HNF6) (AID 2282952); conditions: HepG2 Attagene cis-factorial HNF6 reporter transcription; actives raise or lower the signal
# Hepatocyte nuclear factor 6 (Homo sapiens), sequence (Q9UBC0 whole entry, looked up, the tested form may be a part): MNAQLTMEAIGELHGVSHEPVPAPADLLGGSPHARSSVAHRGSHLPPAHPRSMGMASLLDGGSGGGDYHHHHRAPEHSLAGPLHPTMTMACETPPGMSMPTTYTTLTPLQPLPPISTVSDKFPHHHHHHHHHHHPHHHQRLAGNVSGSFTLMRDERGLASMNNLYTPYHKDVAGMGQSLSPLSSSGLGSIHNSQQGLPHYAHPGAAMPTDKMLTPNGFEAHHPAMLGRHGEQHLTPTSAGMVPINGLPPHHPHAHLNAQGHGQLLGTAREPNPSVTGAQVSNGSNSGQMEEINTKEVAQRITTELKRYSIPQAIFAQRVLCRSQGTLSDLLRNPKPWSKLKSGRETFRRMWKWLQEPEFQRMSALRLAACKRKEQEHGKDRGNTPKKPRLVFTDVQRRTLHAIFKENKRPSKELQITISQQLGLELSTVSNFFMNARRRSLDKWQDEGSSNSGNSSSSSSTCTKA
# In short: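 Twenty-four-hour chemical treatment of reporter-transfected HepG2 cells precedes RNA isolation, DNase-treated reverse transcription and PCR of reporter sequences. Labelled fragments are sized by capillary electrophoresis and fitted bidirectionally versus DMSO.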
# [3] = target: Heat shock factor protein 1 (Homo sapiens) (UniProt Q00613); experiment: ATG_HSE_CIS: Attagene CIS-FACTORIAL HepG2 Assay for human Heat Shock Transcription Factor 1 (HSE) (AID 2282953); conditions: HepG2 HSE cis-reporter, Attagene RNA transcription; actives raise or lower the signal
# Heat shock factor protein 1 (Homo sapiens), sequence (Q00613 whole entry, looked up, the tested form may be a part): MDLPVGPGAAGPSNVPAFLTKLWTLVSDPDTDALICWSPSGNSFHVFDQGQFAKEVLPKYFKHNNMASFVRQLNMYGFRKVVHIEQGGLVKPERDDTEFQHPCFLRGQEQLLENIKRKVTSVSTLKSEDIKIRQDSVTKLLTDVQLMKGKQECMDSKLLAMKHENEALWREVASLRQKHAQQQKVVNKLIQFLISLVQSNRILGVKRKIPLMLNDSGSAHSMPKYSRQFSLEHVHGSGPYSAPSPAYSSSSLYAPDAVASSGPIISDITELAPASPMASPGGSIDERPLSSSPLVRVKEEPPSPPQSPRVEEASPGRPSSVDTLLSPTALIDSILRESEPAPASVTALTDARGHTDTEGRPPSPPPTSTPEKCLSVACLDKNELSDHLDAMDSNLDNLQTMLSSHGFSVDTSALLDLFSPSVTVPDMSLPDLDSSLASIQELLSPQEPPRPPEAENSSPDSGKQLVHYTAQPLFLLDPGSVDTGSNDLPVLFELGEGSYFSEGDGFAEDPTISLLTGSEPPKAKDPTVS
# In short: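 Read-out: fluorescence of reporter-specific RT-PCR fragments separated by capillary electrophoresis. HepG2 carrying transfected cis-element reporter units; 24 h dosing; activity fitted in both directions relative to DMSO baseline.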
# [4] = ATG_PXRE_CIS: Attagene CIS-FACTORIAL HepG2 Assay for human Pregnane X Receptor Element (PXRE) (AID 2282957); conditions: HepG2 Attagene CIS-FACTORIAL PXRE reporter, mRNA; actives raise or lower the signal
# In short: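 Bidirectional activity, baselined to DMSO, derived from reporter mRNA fluorescence (RT-PCR plus capillary electrophoresis) in HepG2 cells bearing cis-promoter reporter units, 24 h exposure.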
# [5] = ATG_Sox_CIS: Attagene CIS-FACTORIAL HepG2 Assay for human SRY-box transcription factor (SOX) (AID 2282960); conditions: HepG2 Attagene cis-factorial SOX reporter, mRNA; actives raise or lower the signal
# In short: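 HepG2 cells transiently transfected with multiple cis-regulated reporter units, then dosed for 24 h. Reporter mRNA quantified by RT-PCR, fluorescent labelling, HpaI digestion and capillary electrophoresis; bidirectional fit versus DMSO.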
# [6] = target: Transcription factor Sp1 (Homo sapiens) (UniProt P08047); experiment: ATG_Sp1_CIS: Attagene CIS-FACTORIAL HepG2 Assay for human Specificity Protein 1 (Sp1) (AID 2282961); conditions: HepG2 Sp1 cis-reporter transcription, actives raise or lower the signal
# Transcription factor Sp1 (Homo sapiens), sequence (P08047 whole entry, looked up): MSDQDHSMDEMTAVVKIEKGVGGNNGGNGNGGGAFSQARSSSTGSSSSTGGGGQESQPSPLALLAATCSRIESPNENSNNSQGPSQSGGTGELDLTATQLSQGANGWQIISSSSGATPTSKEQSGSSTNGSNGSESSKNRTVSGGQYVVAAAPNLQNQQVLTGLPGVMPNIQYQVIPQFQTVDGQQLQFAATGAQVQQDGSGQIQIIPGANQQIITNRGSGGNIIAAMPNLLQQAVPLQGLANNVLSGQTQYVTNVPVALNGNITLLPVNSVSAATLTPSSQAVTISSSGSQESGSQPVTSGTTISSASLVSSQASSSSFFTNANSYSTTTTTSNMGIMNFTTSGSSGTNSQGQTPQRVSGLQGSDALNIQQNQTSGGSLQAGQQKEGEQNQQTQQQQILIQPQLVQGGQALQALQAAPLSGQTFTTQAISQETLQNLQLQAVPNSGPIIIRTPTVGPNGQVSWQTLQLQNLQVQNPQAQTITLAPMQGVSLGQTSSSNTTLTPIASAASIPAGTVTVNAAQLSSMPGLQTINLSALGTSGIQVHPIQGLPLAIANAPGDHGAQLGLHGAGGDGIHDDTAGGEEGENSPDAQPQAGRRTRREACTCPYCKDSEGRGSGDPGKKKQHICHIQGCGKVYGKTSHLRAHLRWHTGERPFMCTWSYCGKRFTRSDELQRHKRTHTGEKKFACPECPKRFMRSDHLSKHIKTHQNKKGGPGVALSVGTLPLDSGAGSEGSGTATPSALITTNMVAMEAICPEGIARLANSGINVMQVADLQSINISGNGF
# In short: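 HepG2 cells transiently transfected with multiplexed cis-regulated reporter constructs, chemical exposure 24 h. Reporter mRNA quantified by RT-PCR with capillary electrophoresis; bidirectional fit relative to DMSO.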
# [7] = target: Signal transducer and activator of transcription 3 (Homo sapiens) (UniProt P40763); experiment: ATG_STAT3_CIS: Attagene CIS-FACTORIAL HepG2 Assay for human Signal Transducer and Activator of Transcription 3 (STAT3) (AID 2282963); conditions: HepG2, Attagene cis-factorial STAT3 reporter transcription; actives raise or lower the signal
# Signal transducer and activator of transcription 3 (Homo sapiens), sequence (P40763 whole entry, looked up, the tested form may be a part): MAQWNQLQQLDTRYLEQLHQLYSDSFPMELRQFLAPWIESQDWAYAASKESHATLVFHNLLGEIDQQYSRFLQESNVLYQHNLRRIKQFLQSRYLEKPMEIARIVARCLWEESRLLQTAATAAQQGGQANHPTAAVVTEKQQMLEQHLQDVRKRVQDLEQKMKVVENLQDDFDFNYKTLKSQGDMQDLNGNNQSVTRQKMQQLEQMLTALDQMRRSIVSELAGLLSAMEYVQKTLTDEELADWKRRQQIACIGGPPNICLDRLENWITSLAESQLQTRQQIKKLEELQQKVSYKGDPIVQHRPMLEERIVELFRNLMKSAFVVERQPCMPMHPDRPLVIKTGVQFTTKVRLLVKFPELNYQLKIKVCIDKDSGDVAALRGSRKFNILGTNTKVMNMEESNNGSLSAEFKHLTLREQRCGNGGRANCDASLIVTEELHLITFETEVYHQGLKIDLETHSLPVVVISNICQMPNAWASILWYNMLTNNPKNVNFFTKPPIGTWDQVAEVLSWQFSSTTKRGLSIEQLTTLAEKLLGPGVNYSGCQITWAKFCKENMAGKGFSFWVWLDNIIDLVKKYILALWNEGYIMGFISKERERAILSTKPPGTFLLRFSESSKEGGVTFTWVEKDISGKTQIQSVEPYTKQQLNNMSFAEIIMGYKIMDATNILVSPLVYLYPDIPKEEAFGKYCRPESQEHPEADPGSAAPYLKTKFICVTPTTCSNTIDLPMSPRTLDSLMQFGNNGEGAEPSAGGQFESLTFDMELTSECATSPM
# In short: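 Readout: fluorescent reporter mRNA fragments resolved by capillary electrophoresis. Setup: HepG2 transfected with MRTUs reporting endogenous transcription-factor activity, dosed 24 h. Gain or loss of signal fitted bidirectionally against DMSO control.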
# [8] = ATG_TAL_CIS: Attagene CIS-FACTORIAL HepG2 Assay for human TAL Basal Promoter (AID 2282966); conditions: HepG2 Attagene cis-factorial TAL promoter reporter; actives raise or lower the signal;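 further: background control endpoint measuring basal TAL promoter reporter mRNA not a specific factor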
# In short: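 Human hepatoma HepG2 cells, transfected with promoter-regulated reporter units, were treated 24 h. Reporter transcript levels, measured through RT-PCR and capillary electrophoresis, were fitted for gain or loss relative to DMSO.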
# [9] = target: X-box-binding protein 1 (Homo sapiens) (UniProt P17861); experiment: ATG_Xbp1_CIS: Attagene CIS-FACTORIAL HepG2 Assay for human X-box Binding Protein 1 (XBP1) (AID 2282972); conditions: HepG2 XBP1 cis-element reporter, Attagene multiplex; actives raise or lower the signal
# X-box-binding protein 1 (Homo sapiens), sequence (P17861 whole entry, looked up, the tested form may be a part): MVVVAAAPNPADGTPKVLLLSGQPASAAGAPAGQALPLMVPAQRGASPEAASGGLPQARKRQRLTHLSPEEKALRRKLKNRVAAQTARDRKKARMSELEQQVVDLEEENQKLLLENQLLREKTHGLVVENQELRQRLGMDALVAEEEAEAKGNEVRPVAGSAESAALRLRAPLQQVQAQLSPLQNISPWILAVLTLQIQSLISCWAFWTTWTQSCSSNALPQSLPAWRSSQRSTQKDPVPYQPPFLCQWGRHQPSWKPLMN
# In short: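 Read-out: fluorescent reporter mRNA fragments resolved by capillary electrophoresis after RT-PCR. Human HepG2 liver cells carried transfected cis-promoter reporter units and were exposed to chemicals for 24 hours. Gain or loss of signal fitted relative to DMSO baseline.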
# [10] = target: Transcriptional activator Myb (Homo sapiens) (UniProt P10242); experiment: ATG_Myb_CIS: Attagene CIS-FACTORIAL HepG2 Assay for human Myeloblastosis (Myb) Proto-Oncogene Transcription Factor (AID 2282986); conditions: HepG2 Attagene CIS-FACTORIAL Myb reporter transcription; actives raise or lower the signal
# In short: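 Transiently transfected HepG2 cells carrying a multiplexed cis-promoter reporter set report endogenous Myb activity after 24 h compound exposure. Reporter mRNA is read by RT-PCR with capillary electrophoresis of fluorescent products, fitted bidirectionally against DMSO.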
# [11] = ATG_NFI_CIS: Attagene CIS-FACTORIAL HepG2 Assay for human Nuclear Factor I (NFI) (AID 2282989); conditions: HepG2 cis-regulatory reporter, NFI response element transcription; actives raise or lower the signal
# In short: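 Read-out: reporter mRNA via RT-PCR plus capillary electrophoresis with fluorescence detection. Transiently transfected HepG2 (endogenous TF activity on cis promoters), 24 h compound exposure; gain or loss of signal fitted against DMSO.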
# [12] = target: Myc proto-oncogene protein (Homo sapiens) (UniProt P01106); experiment: ATG_Myc_CIS: Attagene CIS-FACTORIAL HepG2 Assay for human Myelocytomatosis (Myc) Proto-Oncogene Transcription Factor (AID 2282990); conditions: HepG2, Attagene cis-reporter transcription factor activity; actives raise or lower the signal
# Myc proto-oncogene protein (Homo sapiens), sequence (P01106 whole entry, looked up, the tested form may be a part): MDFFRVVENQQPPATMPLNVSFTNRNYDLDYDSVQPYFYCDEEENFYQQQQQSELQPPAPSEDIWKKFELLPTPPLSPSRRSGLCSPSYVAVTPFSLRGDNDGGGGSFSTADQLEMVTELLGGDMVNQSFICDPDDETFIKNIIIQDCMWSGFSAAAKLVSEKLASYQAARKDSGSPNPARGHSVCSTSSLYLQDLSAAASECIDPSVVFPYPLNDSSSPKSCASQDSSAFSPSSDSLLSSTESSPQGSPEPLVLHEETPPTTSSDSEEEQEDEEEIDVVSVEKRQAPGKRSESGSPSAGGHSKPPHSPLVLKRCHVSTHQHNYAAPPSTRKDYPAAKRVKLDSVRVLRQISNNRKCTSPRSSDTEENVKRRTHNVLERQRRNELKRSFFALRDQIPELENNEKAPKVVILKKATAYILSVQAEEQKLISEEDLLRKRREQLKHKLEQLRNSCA
# In short: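 Read-out: fluorescent reporter mRNA fragments resolved by capillary electrophoresis after RT-PCR. Human HepG2 liver cells carried transfected cis-element reporter units and were dosed for 24 h. Gain or loss of signal fitted relative to DMSO baseline.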
# [13] = ATG_NRF2_ARE_CIS: Attagene CIS-FACTORIAL HepG2 Assay for human Nuclear Factor Erythroid 2 Related Factor 2 (NFR2) response to Antioxidant Response Elements (ARE) (AID 2282992); conditions: HepG2 Attagene ARE/NRF2 reporter, transcription factor activity; actives raise or lower the signal;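 on AC50: reporter mRNA level measured by RT-PCR and capillary electrophoresis fluorescence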
# In short: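 Readout: reporter mRNA quantified by RT-PCR plus FAM-labelled primer extension, HpaI digestion and capillary electrophoresis, 24 h after dosing transfected HepG2 cells. Gain or loss of signal is fitted bidirectionally against DMSO baseline.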
# [14] = target: Cellular tumor antigen p53 (Homo sapiens) (UniProt P04637); experiment: ATG_p53_CIS: Attagene CIS-FACTORIAL HepG2 Assay for human p53 Transcription Factor (AID 2282994); conditions: HepG2 p53 cis-element reporter, Attagene mRNA; actives raise or lower the signal
# Cellular tumor antigen p53 (Homo sapiens), sequence (P04637 whole entry, looked up): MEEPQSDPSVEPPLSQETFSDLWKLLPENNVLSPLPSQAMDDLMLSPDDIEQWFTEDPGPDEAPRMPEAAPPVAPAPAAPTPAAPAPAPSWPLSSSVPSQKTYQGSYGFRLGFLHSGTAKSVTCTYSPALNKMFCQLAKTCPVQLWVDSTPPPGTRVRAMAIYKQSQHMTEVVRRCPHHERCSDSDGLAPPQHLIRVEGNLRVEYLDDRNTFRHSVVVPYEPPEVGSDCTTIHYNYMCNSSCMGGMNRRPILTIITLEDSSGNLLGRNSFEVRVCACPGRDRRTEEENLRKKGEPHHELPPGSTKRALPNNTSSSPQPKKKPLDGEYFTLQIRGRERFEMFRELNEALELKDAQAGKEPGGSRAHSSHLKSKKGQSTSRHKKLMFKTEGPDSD
# In short: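 Read-out: reporter mRNA by RT-PCR plus capillary electrophoresis with fluorescence detection. Human HepG2 liver cells carried transfected multi-reporter cis-element constructs, dosed 24 h. Gain or loss of signal fitted bidirectionally against DMSO control.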
# [15] = ATG_GATA_CIS: Attagene CIS-FACTORIAL HepG2 Assay for human GATA Binding Protein (AID 2282944); conditions: HepG2 GATA cis-element reporter, Attagene multiplex mRNA; actives raise or lower the signal
# In short: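 Read-out: fluorescent reporter mRNA fragments resolved by capillary electrophoresis after RT-PCR. Human liver HepG2 cells carried transiently transfected cis-regulated reporter constructs; chemicals incubated 24 h; gain or loss of signal fitted relative to DMSO.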
# [16] = target: Hypoxia-inducible factor 1-alpha (Homo sapiens) (UniProt Q16665); experiment: ATG_HIF1a_CIS: Attagene CIS-FACTORIAL HepG2 Assay for human Hypoxia Inducible Factor 1 (HIF1A) (AID 2282951); conditions: HepG2 Attagene cis-factorial HIF1a reporter transcription; actives raise or lower the signal
# Hypoxia-inducible factor 1-alpha (Homo sapiens), sequence (Q16665 whole entry, looked up): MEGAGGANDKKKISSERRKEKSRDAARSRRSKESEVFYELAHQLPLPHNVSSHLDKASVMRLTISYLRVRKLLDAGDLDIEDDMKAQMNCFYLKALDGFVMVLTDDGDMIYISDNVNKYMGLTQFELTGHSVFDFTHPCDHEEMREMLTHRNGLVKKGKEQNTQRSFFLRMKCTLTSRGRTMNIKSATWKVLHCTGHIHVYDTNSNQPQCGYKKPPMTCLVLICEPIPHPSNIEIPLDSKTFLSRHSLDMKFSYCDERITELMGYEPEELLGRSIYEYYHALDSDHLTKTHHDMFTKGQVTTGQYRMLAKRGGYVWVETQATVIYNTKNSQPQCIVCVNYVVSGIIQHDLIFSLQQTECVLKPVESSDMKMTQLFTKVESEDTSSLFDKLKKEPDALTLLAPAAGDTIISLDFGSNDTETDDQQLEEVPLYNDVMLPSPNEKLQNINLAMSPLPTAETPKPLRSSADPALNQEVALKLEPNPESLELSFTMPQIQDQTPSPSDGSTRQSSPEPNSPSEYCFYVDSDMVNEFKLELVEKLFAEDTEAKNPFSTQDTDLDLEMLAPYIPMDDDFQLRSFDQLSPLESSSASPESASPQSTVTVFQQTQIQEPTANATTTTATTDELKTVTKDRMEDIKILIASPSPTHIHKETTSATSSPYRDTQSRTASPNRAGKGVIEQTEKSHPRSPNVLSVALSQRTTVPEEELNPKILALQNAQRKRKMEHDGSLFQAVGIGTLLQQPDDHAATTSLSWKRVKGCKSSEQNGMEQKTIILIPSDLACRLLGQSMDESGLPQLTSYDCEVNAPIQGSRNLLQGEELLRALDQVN
# In short: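 HepG2 cells transiently transfected with multiple cis-regulated reporter transcription units measure endogenous transcription factor activity. After 24 h exposure, reporter mRNA is quantified by RT-PCR with 6-FAM labelling, HpaI digestion and capillary electrophoresis. Bidirectional fitting against DMSO.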
# [17] = target: Transcription factor E2F1 (Homo sapiens) (UniProt Q01094); experiment: ATG_E2F_CIS: Attagene CIS-FACTORIAL HepG2 Assay for human E2F Transcription Factor 1 (AID 2282935); conditions: HepG2 Attagene cis-reporter, E2F reporter RNA transcripts; actives raise or lower the signal
# In short: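 Transient MRTU transfection of HepG2; 24 h compound exposure; RNA → oligo(dT) RT → PCR → FAM label → HpaI cut → CE fluorescence. Gain/loss of signal fit against DMSO.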
# [18] = ATG_M_06_TRANS: Attagene TRANS-FACTORIAL HepG2 Assay for M06 Transcription Factor (Internal Marker) (AID 2282983; active means hit-call score of the fitted dose curve at least 0.9, where 1 is the maximum); conditions: HepG2 Attagene TRANS M06 internal marker reporter
# In short: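 Multi-reporter-transfected HepG2, 24 h treatment; reporter transcripts quantified via RT-PCR, primer-extension labelling and CE. DMSO-normalized gain-of-signal fit.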
# [19] = target: Cellular tumor antigen p53 (Homo sapiens) (UniProt P04637); experiment: TOX21_p53_BLA_p2_ratio: Tox21 HCT-116 p53 Agonism Beta-lactamase Assay, Ratio, Phase 2 (AID 2283592; active means hit-call score of the fitted dose curve at least 0.9, where 1 is the maximum)
# In short: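 DMSO-normalized, positive-direction endpoint derived from the 460 nm/530 nm FRET ratio in HCT116 p53 beta-lactamase reporter cells exposed 16 h at 37C and loaded with CCF4-AM for 2 h.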
# [20] = ATG_VDRE_CIS: Attagene CIS-FACTORIAL HepG2 Assay for human Vitamin D Receptor Element (VDRE) (AID 2282968); conditions: HepG2 VDRE cis-reporter transcription, actives raise or lower the signal
# In short: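 Transient MRTU transfection of HepG2, 24 h compound exposure. Readout: reporter transcripts via RT-PCR and capillary electrophoresis, fluorescence. Bidirectional fit vs DMSO.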
smiles,measurement,setting,value
CC1=C(CC(=O)O)c2cc(F)ccc2/C1=C\c1ccc(S(C)=O)cc1 (stereo unspecified),outcome,[1],inactive
same,outcome,[2],inactive
same,AC50,[3],180 µM (active)
same,AC50,[4],5.37 µM (active)
same,outcome,[5],inactive
same,outcome,[6],inactive
same,outcome,[7],inactive
same,outcome,[8],inactive
same,outcome,[9],inactive
same,outcome,[10],inactive
same,outcome,[11],inactive
same,outcome,[12],inactive
same,AC50,[13],23 µM (active)
same,outcome,[14],inactive
O=[N+]([O-])c1ccc2nc[nH]c2c1,outcome,[1],inactive
same,outcome,[15],inactive
same,outcome,[16],inactive
same,outcome,[2],inactive
same,outcome,[3],inactive
same,outcome,[4],inactive
same,outcome,[5],inactive
same,outcome,[6],inactive
same,outcome,[7],inactive
same,outcome,[8],inactive
same,outcome,[9],inactive
same,outcome,[10],inactive
same,outcome,[11],inactive
same,outcome,[12],inactive
same,outcome,[13],inactive
CC1(C)S[C@@H]2[C@H](NC(=O)[C@H](N)c3ccccc3)C(=O)N2[C@H]1C(=O)O,outcome,[1],inactive
same,outcome,[17],inactive
same,outcome,[2],inactive
same,outcome,[3],inactive
same,outcome,[5],inactive
same,outcome,[6],inactive
same,outcome,[7],inactive
same,outcome,[8],inactive
same,outcome,[18],inactive
same,outcome,[10],inactive
same,outcome,[11],inactive
same,outcome,[12],inactive
same,outcome,[13],inactive
same,outcome,[14],inactive
same,outcome,[19],inactive
NC(=O)c1ccc(N)cc1,outcome,[15],inactive
same,outcome,[16],inactive
same,outcome,[2],inactive
same,outcome,[3],inactive
same,outcome,[4],inactive
same,outcome,[5],inactive
same,outcome,[6],inactive
same,outcome,[20],inactive
same,outcome,[9],inactive
same,outcome,[18],inactive
same,outcome,[11],inactive
same,outcome,[12],inactive
same,outcome,[13],inactive
same,outcome,[14],inactive
same,outcome,[19],inactive
NC(=O)c1ccc([N+](=O)[O-])cc1Cl,outcome,[15],inactive
same,outcome,[16],inactive
same,outcome,[2],inactive
same,outcome,[3],inactive
same,outcome,[4],inactive
same,outcome,[5],inactive
same,outcome,[6],inactive
same,outcome,[20],inactive
same,outcome,[9],inactive
same,outcome,[18],inactive
same,outcome,[10],inactive
same,outcome,[11],inactive
same,outcome,[12],inactive
same,outcome,[13],inactive
same,outcome,[14],inactive
same,outcome,[19],inactive
O=[N+]([O-])c1ccc(ON=Cc2cc(Br)c(O)c(Br)c2)c([N+](=O)[O-])c1,AC50,[19],79 µM (active)
CCCCCC[C@@H](O)C/C=C\CCCCCCCC(=O)O,AC50,[17],177 µM (active)
same,AC50,[15],165 µM (active)
same,outcome,[16],inactive
same,AC50,[2],160 µM (active)
same,AC50,[3],187 µM (active)
same,outcome,[6],inactive
same,AC50,[7],160 µM (active)
same,outcome,[20],inactive
same,outcome,[9],inactive
same,outcome,[18],inactive
same,AC50,[11],153 µM (active)
same,AC50,[13],100 µM (active)
same,outcome,[14],inactive
same,AC50,[19],68.9 µM (active)
same,outcome,[19],inactive

# Source: PubChem BioAssay (EPA / NIEHS)
